For 7 compounds, inhibition results are on record in ChEMBL document CHEMBL1961873, “Compounds: GSK PKIS; Assays: Nanosyn kinase panel” (2012).

Experiment [1] deals with High affinity nerve growth factor receptor (Homo sapiens) (UniProt P04629). As to conditions: at 1 µM.
In experiment [2] the target is BDNF/NT-3 growth factors receptor (Homo sapiens) (UniProt Q16620). As to conditions: at 0.1 µM.
Experiment [3] has the same target. As to conditions: at 1 µM.
In experiment [4] the target is NT-3 growth factor receptor (Homo sapiens) (UniProt Q16288). As to conditions: at 0.1 µM.
Experiment [5] shares this target. The following applies: at 1 µM.
For experiment [6], the target named is T1, Tyrosine-protein kinase TXK (Homo sapiens) (UniProt P42681).
T1 sequence (whole entry): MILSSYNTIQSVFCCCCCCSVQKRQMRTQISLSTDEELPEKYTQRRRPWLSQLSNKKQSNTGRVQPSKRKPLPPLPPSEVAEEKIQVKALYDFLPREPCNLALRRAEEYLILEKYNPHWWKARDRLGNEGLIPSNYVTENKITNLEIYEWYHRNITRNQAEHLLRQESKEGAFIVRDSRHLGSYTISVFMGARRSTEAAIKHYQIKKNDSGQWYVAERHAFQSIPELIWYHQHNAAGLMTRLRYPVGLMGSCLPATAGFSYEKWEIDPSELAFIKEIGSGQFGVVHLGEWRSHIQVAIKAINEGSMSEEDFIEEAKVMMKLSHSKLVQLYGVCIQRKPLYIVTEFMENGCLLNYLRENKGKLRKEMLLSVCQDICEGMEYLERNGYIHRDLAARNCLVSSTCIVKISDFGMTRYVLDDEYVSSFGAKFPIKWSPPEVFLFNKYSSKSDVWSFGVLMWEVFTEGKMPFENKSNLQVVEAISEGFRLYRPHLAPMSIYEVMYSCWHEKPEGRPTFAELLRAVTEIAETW
The following applies: at 0.1 µM.

Experiment [7] addresses T1, Tyrosine-protein kinase TXK (Homo sapiens). As to conditions: at 1 µM.
Experiment [8] concerns the target Non-receptor tyrosine-protein kinase TYK2 (Homo sapiens) (UniProt P29597). The following applies: at 0.1 µM.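 Also: each value is a mean of the inhibition readings.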
Experiment [9] concerns the target T2, Dual specificity protein kinase TTK (Homo sapiens) (UniProt P33981).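 Also: reported figures are mean TTK inhibition at 1 µM.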
T2 sequence (whole entry): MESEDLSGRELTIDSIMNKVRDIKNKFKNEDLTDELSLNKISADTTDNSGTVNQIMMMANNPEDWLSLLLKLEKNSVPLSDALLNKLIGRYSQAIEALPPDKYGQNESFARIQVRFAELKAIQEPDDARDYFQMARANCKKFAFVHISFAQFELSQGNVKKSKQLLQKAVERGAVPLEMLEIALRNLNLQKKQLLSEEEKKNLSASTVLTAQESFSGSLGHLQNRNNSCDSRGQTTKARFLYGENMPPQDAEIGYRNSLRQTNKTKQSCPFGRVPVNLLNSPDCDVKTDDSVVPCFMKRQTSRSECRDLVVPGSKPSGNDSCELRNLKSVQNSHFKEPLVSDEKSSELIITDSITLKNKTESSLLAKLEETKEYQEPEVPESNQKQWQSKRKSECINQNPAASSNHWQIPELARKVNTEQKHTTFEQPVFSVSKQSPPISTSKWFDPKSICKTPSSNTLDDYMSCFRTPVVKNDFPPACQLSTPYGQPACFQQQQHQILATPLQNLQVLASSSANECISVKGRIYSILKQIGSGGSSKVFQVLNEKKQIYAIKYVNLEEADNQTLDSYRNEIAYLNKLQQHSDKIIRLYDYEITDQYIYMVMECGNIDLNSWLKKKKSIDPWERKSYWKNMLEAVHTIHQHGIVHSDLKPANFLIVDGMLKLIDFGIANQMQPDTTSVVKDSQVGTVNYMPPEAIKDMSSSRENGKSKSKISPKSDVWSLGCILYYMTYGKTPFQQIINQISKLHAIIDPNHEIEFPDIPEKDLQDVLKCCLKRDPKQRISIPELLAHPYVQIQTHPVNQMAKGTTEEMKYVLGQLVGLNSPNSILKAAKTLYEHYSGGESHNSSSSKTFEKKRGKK
As to conditions: at 1 µM.

For experiment [10], the target named is T3, Aurora kinase A (Homo sapiens) (UniProt O14965).
T3 sequence (whole entry): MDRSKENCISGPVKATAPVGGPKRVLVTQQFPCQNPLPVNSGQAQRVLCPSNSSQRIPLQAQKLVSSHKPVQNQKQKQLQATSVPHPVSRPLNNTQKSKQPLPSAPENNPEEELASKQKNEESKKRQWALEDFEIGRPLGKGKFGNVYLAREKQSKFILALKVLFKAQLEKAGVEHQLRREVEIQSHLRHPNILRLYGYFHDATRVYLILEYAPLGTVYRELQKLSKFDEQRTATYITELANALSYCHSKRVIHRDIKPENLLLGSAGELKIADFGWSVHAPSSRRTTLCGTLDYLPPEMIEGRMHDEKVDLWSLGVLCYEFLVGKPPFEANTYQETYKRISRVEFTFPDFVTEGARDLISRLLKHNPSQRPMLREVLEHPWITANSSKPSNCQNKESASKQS
As to conditions: at 0.1 µM.

Experiment [11] has as its target T3, Aurora kinase A (Homo sapiens). As to conditions: at 1 µM.
Experiment [12] addresses Aurora kinase B (Homo sapiens) (UniProt Q96GD4). As to conditions: at 0.1 µM.
Experiment [13] has the same target. The following applies: at 1 µM.
The target of experiment [14] is T4, Aurora kinase C (Homo sapiens) (UniProt Q9UQB9).
T4 sequence (whole entry): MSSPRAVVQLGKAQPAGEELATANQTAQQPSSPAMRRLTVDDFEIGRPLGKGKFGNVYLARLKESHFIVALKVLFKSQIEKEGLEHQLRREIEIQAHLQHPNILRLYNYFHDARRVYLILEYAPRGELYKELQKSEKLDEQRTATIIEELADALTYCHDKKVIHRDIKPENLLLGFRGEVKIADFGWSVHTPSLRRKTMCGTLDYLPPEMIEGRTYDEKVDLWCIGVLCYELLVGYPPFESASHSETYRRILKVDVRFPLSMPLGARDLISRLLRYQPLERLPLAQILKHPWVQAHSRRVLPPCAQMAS
The following applies: at 0.1 µM.

In experiment [15] the target is T4, Aurora kinase C (Homo sapiens). The following applies: at 1 µM.
Experiment [16] addresses Serine/threonine-protein kinase 10 (Homo sapiens) (UniProt O94804). As to conditions: at 0.1 µM.
Experiment [17] shares this target. As to conditions: at 1 µM.
Experiment [18] deals with T5, Mitogen-activated protein kinase kinase kinase kinase 2 (Homo sapiens) (UniProt Q12851).
T5 sequence (whole entry): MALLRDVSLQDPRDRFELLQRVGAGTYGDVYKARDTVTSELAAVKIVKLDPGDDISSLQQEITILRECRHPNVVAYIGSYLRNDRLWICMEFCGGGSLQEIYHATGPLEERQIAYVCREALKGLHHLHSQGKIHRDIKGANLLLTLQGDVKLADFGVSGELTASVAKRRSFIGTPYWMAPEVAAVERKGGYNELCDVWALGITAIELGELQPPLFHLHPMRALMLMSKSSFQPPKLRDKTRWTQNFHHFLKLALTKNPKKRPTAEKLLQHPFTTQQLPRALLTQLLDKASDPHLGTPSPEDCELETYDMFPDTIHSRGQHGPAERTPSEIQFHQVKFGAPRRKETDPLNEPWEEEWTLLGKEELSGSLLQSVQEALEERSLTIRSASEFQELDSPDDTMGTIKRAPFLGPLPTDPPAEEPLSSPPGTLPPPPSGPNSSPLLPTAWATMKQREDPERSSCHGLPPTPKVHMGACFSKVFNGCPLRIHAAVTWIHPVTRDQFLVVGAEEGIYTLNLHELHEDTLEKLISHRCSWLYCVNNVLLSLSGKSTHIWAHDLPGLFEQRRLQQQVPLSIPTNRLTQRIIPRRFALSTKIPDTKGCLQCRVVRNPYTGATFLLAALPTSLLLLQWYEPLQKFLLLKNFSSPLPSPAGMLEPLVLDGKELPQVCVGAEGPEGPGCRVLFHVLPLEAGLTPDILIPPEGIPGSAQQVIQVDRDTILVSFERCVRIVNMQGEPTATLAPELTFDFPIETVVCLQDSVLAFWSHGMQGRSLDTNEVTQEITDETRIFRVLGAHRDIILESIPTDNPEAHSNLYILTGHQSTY
As to conditions: at 0.1 µM.

The target of experiment [19] is T5, Mitogen-activated protein kinase kinase kinase kinase 2 (Homo sapiens). The following applies: at 1 µM.
In experiment [20] the target is Mitogen-activated protein kinase kinase kinase kinase 4 (Homo sapiens) (UniProt O95819). The following applies: at 0.1 µM.
Sequence of Mitogen-activated protein kinase kinase kinase kinase 4 (Homo sapiens) (O95819 2-1239 limits assumed): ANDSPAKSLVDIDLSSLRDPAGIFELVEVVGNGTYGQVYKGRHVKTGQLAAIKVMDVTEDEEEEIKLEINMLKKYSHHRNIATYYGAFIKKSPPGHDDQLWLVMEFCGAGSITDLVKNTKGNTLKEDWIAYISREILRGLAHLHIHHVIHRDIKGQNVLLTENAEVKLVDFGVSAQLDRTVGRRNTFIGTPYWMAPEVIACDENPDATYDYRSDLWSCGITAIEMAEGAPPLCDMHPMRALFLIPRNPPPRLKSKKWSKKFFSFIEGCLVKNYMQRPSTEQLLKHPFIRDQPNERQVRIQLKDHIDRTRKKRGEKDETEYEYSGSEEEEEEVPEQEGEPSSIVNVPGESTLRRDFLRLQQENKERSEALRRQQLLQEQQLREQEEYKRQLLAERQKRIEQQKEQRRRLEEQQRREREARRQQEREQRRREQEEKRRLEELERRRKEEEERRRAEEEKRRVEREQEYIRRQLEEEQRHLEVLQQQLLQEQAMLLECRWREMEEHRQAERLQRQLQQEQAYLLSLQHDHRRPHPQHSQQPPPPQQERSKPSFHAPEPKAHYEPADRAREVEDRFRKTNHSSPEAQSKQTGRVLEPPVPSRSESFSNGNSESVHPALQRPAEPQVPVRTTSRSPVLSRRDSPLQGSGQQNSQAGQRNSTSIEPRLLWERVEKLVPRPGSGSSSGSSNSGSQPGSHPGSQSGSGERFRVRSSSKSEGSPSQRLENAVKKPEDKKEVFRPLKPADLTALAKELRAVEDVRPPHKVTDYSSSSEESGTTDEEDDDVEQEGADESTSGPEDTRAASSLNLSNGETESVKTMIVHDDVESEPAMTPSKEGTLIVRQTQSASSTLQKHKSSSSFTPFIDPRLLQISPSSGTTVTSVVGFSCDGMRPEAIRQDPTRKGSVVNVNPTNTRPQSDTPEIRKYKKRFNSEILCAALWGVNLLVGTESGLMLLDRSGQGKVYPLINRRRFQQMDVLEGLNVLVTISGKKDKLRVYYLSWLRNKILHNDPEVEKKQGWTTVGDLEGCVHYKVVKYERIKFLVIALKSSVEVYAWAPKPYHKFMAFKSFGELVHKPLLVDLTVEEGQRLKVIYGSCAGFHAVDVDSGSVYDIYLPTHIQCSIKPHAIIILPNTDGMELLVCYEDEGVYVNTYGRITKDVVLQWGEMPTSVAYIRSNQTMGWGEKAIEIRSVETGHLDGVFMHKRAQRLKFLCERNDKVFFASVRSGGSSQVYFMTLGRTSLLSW

Sequence of Non-receptor tyrosine-protein kinase TYK2 (Homo sapiens) (P29597 whole entry): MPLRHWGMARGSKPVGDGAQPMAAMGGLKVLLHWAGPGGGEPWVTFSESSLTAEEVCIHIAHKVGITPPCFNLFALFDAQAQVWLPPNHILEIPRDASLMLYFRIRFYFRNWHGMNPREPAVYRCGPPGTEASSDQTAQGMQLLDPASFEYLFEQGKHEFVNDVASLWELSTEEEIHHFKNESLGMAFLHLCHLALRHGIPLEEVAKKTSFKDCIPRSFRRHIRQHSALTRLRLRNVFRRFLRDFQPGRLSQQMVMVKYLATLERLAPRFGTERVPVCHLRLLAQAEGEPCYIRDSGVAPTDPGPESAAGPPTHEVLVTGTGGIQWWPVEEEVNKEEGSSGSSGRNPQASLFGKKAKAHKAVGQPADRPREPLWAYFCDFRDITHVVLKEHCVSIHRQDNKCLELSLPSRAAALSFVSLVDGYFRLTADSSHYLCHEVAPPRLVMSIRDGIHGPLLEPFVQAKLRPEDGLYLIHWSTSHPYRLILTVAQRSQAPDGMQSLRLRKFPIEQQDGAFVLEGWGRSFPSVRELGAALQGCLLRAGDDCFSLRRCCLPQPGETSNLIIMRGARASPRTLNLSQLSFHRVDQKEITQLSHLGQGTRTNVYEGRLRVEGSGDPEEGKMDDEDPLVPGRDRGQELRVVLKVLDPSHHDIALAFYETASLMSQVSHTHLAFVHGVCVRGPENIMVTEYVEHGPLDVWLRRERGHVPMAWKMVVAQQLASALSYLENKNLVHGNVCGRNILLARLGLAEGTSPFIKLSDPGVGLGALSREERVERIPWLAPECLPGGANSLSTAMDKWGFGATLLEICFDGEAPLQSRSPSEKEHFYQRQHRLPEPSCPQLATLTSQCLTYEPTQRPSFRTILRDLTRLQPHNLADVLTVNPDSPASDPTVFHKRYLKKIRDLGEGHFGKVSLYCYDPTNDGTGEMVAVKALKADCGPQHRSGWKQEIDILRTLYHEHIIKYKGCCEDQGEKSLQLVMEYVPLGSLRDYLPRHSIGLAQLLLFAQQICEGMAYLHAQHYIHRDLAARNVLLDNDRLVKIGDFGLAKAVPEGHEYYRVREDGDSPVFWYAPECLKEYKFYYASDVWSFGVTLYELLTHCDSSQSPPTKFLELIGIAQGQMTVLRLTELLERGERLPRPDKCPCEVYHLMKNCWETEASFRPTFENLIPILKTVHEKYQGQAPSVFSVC
Sequence of NT-3 growth factor receptor (Homo sapiens) (Q16288 32-839 limits assumed): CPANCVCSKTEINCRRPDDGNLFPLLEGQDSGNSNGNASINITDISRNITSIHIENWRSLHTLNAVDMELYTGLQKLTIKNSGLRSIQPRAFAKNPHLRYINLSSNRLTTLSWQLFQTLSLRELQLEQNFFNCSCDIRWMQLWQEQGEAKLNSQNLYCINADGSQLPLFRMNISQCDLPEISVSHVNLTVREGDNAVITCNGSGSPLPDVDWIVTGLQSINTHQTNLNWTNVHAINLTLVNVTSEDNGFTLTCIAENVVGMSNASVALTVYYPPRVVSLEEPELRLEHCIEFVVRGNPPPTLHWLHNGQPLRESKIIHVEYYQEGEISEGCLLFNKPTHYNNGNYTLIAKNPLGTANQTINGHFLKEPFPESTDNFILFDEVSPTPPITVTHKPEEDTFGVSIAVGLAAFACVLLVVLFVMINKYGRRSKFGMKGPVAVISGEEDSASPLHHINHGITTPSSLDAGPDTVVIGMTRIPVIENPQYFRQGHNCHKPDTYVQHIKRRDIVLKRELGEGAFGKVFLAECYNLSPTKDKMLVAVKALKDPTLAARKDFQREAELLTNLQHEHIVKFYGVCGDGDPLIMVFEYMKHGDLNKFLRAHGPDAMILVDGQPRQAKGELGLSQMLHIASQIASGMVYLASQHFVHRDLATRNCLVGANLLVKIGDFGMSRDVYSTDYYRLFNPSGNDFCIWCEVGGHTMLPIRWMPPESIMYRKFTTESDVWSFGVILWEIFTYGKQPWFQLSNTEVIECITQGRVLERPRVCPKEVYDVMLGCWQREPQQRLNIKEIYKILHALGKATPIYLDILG
Sequence of High affinity nerve growth factor receptor (Homo sapiens) (P04629 33-796 limits assumed): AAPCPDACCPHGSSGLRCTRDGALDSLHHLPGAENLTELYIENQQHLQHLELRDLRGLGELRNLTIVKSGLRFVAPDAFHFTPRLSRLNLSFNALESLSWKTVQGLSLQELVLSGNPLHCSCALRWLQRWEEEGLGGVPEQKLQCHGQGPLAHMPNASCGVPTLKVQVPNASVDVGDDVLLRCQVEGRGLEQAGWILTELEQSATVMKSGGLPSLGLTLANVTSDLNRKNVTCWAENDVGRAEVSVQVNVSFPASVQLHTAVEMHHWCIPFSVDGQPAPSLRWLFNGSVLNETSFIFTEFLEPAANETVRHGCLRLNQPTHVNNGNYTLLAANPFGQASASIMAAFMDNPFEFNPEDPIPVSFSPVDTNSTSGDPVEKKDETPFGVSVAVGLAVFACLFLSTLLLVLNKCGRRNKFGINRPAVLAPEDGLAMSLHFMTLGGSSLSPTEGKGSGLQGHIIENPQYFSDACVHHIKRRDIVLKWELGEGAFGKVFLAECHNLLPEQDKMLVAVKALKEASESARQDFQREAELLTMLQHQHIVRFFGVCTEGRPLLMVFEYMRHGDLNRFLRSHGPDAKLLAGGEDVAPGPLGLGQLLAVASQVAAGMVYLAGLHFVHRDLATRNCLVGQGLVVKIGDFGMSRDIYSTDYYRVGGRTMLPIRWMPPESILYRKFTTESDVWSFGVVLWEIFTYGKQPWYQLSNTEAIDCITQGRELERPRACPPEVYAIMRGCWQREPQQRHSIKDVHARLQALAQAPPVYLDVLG
Sequence of BDNF/NT-3 growth factors receptor (Homo sapiens) (Q16620 32-822 limits assumed): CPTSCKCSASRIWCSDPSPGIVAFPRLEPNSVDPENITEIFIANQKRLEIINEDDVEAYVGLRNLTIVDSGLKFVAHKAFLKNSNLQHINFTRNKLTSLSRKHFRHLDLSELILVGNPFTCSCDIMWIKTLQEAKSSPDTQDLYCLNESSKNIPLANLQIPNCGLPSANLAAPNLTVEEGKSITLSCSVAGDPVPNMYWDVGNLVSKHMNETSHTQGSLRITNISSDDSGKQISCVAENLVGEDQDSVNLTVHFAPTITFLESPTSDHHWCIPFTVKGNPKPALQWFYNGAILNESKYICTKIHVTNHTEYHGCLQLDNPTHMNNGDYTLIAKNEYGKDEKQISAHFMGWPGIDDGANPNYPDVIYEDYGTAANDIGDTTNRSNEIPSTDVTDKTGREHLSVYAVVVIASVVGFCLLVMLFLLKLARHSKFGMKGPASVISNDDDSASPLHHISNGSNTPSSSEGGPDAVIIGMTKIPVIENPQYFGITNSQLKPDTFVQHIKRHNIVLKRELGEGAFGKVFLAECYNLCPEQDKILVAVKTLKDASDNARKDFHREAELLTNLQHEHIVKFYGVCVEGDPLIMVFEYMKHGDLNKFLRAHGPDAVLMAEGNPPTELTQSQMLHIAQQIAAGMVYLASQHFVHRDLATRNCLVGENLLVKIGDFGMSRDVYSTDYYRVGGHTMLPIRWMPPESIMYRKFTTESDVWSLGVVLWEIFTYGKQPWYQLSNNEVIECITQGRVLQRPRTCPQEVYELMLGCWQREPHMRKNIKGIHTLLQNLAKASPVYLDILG

`Cc1ccc(NC(=O)c2ccnc(N3CCCC3)c2)cc1-c1ccc(C(=O)NCC2CC2)cc1`: the inhibition is 2.28% in [1]; 3.47% in [2]; 1.15% in experiment [3]; 3.16% in experiment [4]; 3.39% in [5]; -1.04% in experiment [6]. Also, the inhibition is 0.09% in [7]; -3.05% in [8]; 16.9% in [9]; 0.15% in experiment [10]; 4.67% in experiment [11]; 1.95% in experiment [12]. Moreover, the inhibition in experiment [13] is 6.5%; in experiment [14], -0.41%; in [15], 7.12%; in experiment [16], 3.49%; in [17], 7.84%; in experiment [18], 3.82%. The figures for the inhibition in experiment [19] and in experiment [20] were 13.5% and 10%, respectively.
Take `CC(=O)Nc1cccc(C#Cc2cncnc2Nc2ccc(OCc3cccc(F)c3)c(Cl)c2)n1`: the inhibition in experiment [1] is -2.48%; in experiment [2], -1.79%; in [3] it was 0.05%; in experiment [4], -0.41%; in experiment [5] it was 4.04%; in experiment [6], 0.96%. Also, the inhibition in [7] is 0.46%; in experiment [8], 4.58%; in experiment [9] it was 10.8%; in experiment [10], -0.41%; in [11], 2.65%; in experiment [12] it was 3.23%. The inhibition is 1.96% in experiment [13]; 3.46% in experiment [14]; -5.73% in experiment [15]; 4.04% in experiment [16]; 14.4% in experiment [17]; 2.81% in experiment [18]. Moreover, the inhibition in [19] was 2.04%; in experiment [20], -0.3%.
On to `Fc1cccc(COc2ccc(Nc3ncnc4cc(-c5ccc[nH]5)sc34)cc2Cl)c1`, for which the inhibition is 2.72% in [1]; 2.62% in experiment [2]; 0.88% in experiment [3]; 2.48% in experiment [4]; 2.41% in [5]; 2.95% in [6]. Besides, the inhibition in experiment [7] is 9.57%; in [8], -1%; in experiment [9], 10.7%; in [10], -2.74%; in [11], 7.53%; in experiment [12], 0.54%. The inhibition in experiment [13] is 13.2%; in [14], -2.76%; in experiment [15], -2.08%; in experiment [16] it was 2.11%; in experiment [17], 11.9%; in experiment [18] it was 0.55%. Further, the values for the inhibition in experiment [19] and in [20] were 4.58% and 5.64%, respectively.
For `O=C(Nc1n[nH]c2nc(-c3ccco3)c(Br)cc12)C1CC1`, the inhibition is 3.72% in experiment [1]; -0.07% in experiment [2]; 1.56% in [3]; 1.75% in [4]; 4.33% in experiment [5]; 2.71% in experiment [6]. Moreover, the inhibition is 5.55% in experiment [7]; -1.26% in experiment [8]; -3.66% in experiment [9]; 2.52% in experiment [10]; 45.6% in experiment [11]; 5.16% in experiment [12]. Besides, the inhibition in [13] is 14.5%; in [14], 2.71%; in experiment [15] it was 29.4%; in experiment [16], 6.48%; in experiment [17], 11.3%; in experiment [18] it was -0.14%. Further, the figures for the inhibition in experiment [19] and in experiment [20] were 2.51% and 4.76%, respectively.
In the case of `COc1ccc2cc(-c3c(-c4ccncc4)nc(-c4ccc([S+](C)[O-])cc4)n3C)ccc2c1` (stereo not given), the inhibition worked out at 1.74% in experiment [1]; 0.67% in experiment [2]; 1.15% in experiment [3]; 0.11% in [4]; 1.86% in experiment [5]; 1.4% in experiment [6]. The inhibition in [7] is 4.06%; in experiment [8], -2.53%; in experiment [9] it was 7.86%; in experiment [10] it was 3.45%; in experiment [11] it was 9.25%; in experiment [12], 4.15%. In addition, the inhibition amounted to 11% in experiment [13]; 2.18% in [14]; 15.4% in experiment [15]; 36% in experiment [16]; 78.4% in experiment [17]; 0.6% in experiment [18]. Also, the inhibition is 0.64% in experiment [19] and 2.59% in experiment [20].
Turning to `Cc1nnc(-c2ccc(C)c(-c3ccc(C(=O)Nc4cccc(C#N)c4)cc3)c2)o1`, the inhibition in experiment [1] is -1.21%; in [2] it was 1.33%; in [3] it was 3.51%; in experiment [4] it was -0.42%; in experiment [5], 3.49%; in experiment [6], 3.37%. The inhibition in experiment [7] is 4.78%; in [8], -1.14%; in experiment [9], 6.46%; in experiment [10] it was 0.8%; in [11], 5.96%; in experiment [12], 2.83%. Further, the inhibition was 4.74% in experiment [13]; 1.31% in experiment [14]; -2.81% in experiment [15]; 4.18% in experiment [16]; 5.45% in [17]; -0.38% in experiment [18]. Moreover, the inhibition in [19] is 2.09%; in experiment [20] it was 5.31%.
`COc1cc2c(cc1Nc1nc(N3CCc4ccccc43)c3cc[nH]c3n1)N(C(=O)CN(C)C)CC2`: the inhibition is 3.52% in [1]; -0.87% in [2]; 2.75% in [3]; -1.19% in experiment [4]; 5.17% in experiment [5]; 4.42% in experiment [6]. Moreover, the inhibition in experiment [7] is 7.54%; in experiment [8], -1.57%; in experiment [9], 25.1%; in experiment [10], 1.58%; in experiment [11], 2.61%; in experiment [12] it was 0.77%. Also, the inhibition amounted to 3.08% in experiment [13]; 0.6% in experiment [14]; 8.2% in experiment [15]; 1.91% in experiment [16]; 1.24% in experiment [17]; 0.88% in experiment [18]. Further, the inhibition in experiment [19] is 3.15%; in experiment [20], 1.37%.
